Measured values taken from ChEMBL document CHEMBL3988442, “University of Dundee, Small-Polar-MMV Screening Library” (2021).
Among all 48,000 compounds or so, about 13,000 (27%) showed an effect of 50% or more. The list shows a part of the results.

system: Wolbachia pipientis; experiment: Anti-Wolbachia Cell-Based Screen; type: functional; set-up: scale not given: in the data most compounds retested in dose-response had high values; details: 5 µM

Row | SMILES | Percent Effect [%]
1 | CCN1CC2(CC1=O)CN(C(C)=O)CCN(C(=O)NC)C2 (stereo not drawn) | 104.3
2 | CCNc1ncc(CN2C[C@H](C3CC3)[C@@H](N)C2)cn1 | -8.073
3 | O=C(CN1CCN(c2ccnc3c(F)ccc(F)c23)CC1)NC1CC1 | -1.102
4 | C=C(C)COc1cccc(C(=O)N(C)Cc2cc(CC)no2)c1 | -19.24
5 | CC(C)=CCN1CCC2(CC1)c1ccccc1[C@@H](N1CCSCC1)[C@@H]2O | 17.95
6 | CCC[C@@H]1CN(C(=O)CCc2ccco2)C[C@H]1NS(C)(=O)=O | -2.62
7 | CN(C)CCn1c(=O)oc2ccc(NC(=O)C3CCCO3)cc21 (stereo not drawn) | 1.023
8 | CO[C@H]1CC[C@H]2[C@H]1OCCN2CCOCc1ccccc1.O=C(O)C(F)(F)F | -1.824
9 | Cn1ncc(C(=O)OCC2CC(=O)N(c3ccccc3)C2)c1C(F)F (stereo not drawn) | -5.382
10 | O=C(NCC1CC1)C1CCC2(CCN(C(=O)c3ccoc3)CC2)O1 (stereo not drawn) | 90.09
11 | O=C(NCc1cccs1)C1CCCN(c2cc(-n3cncn3)ncn2)C1 (stereo not drawn) | -5.792
12 | CN(Cc1ccc(Cl)s1)C(=O)CN1CC(n2cccn2)C1 | -39.44
13 | c1ccc(-c2nc3c(c(NCCn4cccc4)n2)CCNCC3)nc1 | -2.581
14 | CSCCC(NC(N)=O)C(=O)NCc1ccc(-n2cccn2)cc1 (stereo not drawn) | -16.66
15 | N#Cc1cc2c(=O)n(CC(O)c3cccc(O)c3)ccc2[nH]c1=O (stereo not drawn) | -10.2
16 | Cc1n[nH]cc1C(=O)N1CCCC(c2cccc(-n3ccnc3)n2)C1 (stereo not drawn) | 117.2
17 | CC(=O)Nc1ccc(OCc2noc(C(=O)N3CCCCCC3)n2)cc1 | 101
18 | O=C(NCC1CC1)C1CCC2(CCN(C(=O)c3cnccn3)CC2)O1 (stereo not drawn) | 100.2
19 | CCCc1cc(N2CCC(NCCc3ccc(O)cc3)CC2)nc(C)n1 | 19.96
20 | Cc1cc(Br)cnc1N(C)CC1CCOC1 (stereo not drawn) | 110.5
21 | COc1ccnc(N2CCC3(CCCN(CC4CC4)C3=O)C2)n1 (stereo not drawn) | -5.296
22 | O=C(Cc1ccc(CO)cc1)N1CCN(c2ccccc2Cl)C(=O)C1 | -19.49
23 | Cc1ccc(CN2C[C@@H](N(C)C)[C@H]3OCCC[C@H]32)o1.O=C(O)C(F)(F)F.O=C(O)C(F)(F)F | -10.94

Row | SMILES | Percent Effect [%]
24 | CN(C)CCN1CC[C@H]2[C@@H]1CCN2Cc1ccc2c(c1)OCO2 | -11.21
25 | CCc1ncc2c(n1)CN(Cc1nc(-c3cccs3)no1)CC2 | 94.19
26 | Cc1cnn(CC2CN(c3ncnc4c3CCC4)CCO2)c1 (stereo not drawn) | -34.52
27 | Cc1cccc(=O)n1CCC(=O)N(C)Cc1cccc2ncccc12 | -4.376
28 | Cc1cc(N(C)C)nc(N2CCCC2c2cc(C)on2)n1 (stereo not drawn) | 41.35
29 | Cl.Cl.NCC(=O)N1CCCC(c2ccnc(Nc3cnccn3)n2)C1 (stereo not drawn) | 138.9
30 | Nc1nc(NCCO)cc(N2CCc3c([nH]c4ccccc34)C2)n1 | 98.87
31 | Cn1cnc2c1CCN(Cc1ccc(C(=O)N3CCCC3)cc1)C2 | 0.7019
32 | CCN1CCN(C2CCN(Cc3ncc(C(C)(C)C)o3)CC2)C1=O | -2.934
33 | CCNC(=O)N1CCC(OC)c2ccccc2N(CC(=O)NC)C(=O)C1 (stereo not drawn) | 67.66
34 | CCn1cc(CN(C)S(=O)(=O)c2cnn(CC)c2C)c(C)n1 | -1.191
35 | NC1(c2nc(-c3cccs3)cc(=O)[nH]2)CCCC1 | 0.7263
36 | CC(C)n1cnc2c1C(C(=O)N1CCOCC1)N(CC1CC1)CC2.O=C(O)C(F)(F)F (stereo not drawn) | -10.07
37 | C[C@H]1CC[C@H](C(=O)N2CCC(n3cc(C4(O)CCCC4)nn3)CC2)CC1 | 3.706
38 | O=C(O)C(F)(F)F.O=C(O)C(F)(F)F.O=C(O)C(F)(F)F.c1coc(CN2CCOC3(COCCN(Cc4ccncc4)C3)C2)c1 (stereo not drawn) | -11.91
39 | CCSCc1cccc(NC(=O)N(C)Cc2ncnn2C)c1 | -22.36
40 | CCNc1ncc(C(=O)NCc2csc(-c3ncccn3)n2)cn1 | -30.13
41 | CNC(=O)c1ccc2c(OC)n(C)nc2c1 | 2.989
42 | COCCC(=O)N1CCC(c2nc(O)cc(-c3ccncc3)n2)C1 (stereo not drawn) | 95
43 | CN1C(=O)CCN(C(=O)C2CC=CC2)c2ccccc21 | 2.91
44 | CSCC(=O)N[C@H]1CN(Cc2c(C)noc2C)C[C@@H]1C(C)C | -1.777
45 | c1cc(CNCc2ccnc(N3CCOCC3)c2)c2c(c1)OCCO2 | -3.552
46 | O=C(O)C(F)(F)F.O=C(c1ccncc1)N1CCC2(CCCN(c3ncc(F)cn3)C2)C1 (stereo not drawn) | 105.7

Row | SMILES | Percent Effect [%]
47 | CCN(C(=O)CN1CCCC1Cc1ccccc1)c1ccccc1 (stereo not drawn) | 22.38
48 | Cc1nnsc1CN(C)C(=O)c1ccc(CSc2nnc[nH]2)o1 | 17.62
49 | CN(C)c1ncccc1CNS(=O)(=O)c1ccccc1Cl | 109.5
50 | Cn1c(CCCNc2nccnc2C#N)nc2ccccc21 | -4.565
51 | CCN1C(=O)C2(CCOCC2)c2cc(NC(=O)c3cc(C)n[nH]3)ccc21 | -4.188
52 | COC(=O)Cn1cccc(S(=O)(=O)N2CCC(C)CC2)c1=O | 3.954
53 | Cc1cnc(N2CCCC3(COCCN(c4nccs4)C3)C2)nc1 (stereo not drawn) | -8.565
54 | CC1c2ncc(Cn3cncn3)n2CCN1C1CCOCC1.O=C(O)C(F)(F)F (stereo not drawn) | -16.95
55 | O=C(c1ccccc1F)N1CC(c2nc(-c3ccc[nH]c3=O)no2)C1 | 1.982
56 | COc1ccc2nc(C3CC3)cc(C(=O)NCC(=O)N(C)C)c2c1 | -4.105
57 | CCn1nc2c(cc1=O)CN(CC1CCCCO1)CC2 (stereo not drawn) | -5.782
58 | Nc1nc(N)c2c(n1)OC1(CCN(C(=O)CC3CCCNC3)CC1)C2 (stereo not drawn) | 130
59 | Cc1cc(C)n(CC2CN(CCOc3cccc(C#N)c3)CCO2)n1 (stereo not drawn) | -7.515
60 | N#Cc1cccc(-c2ncnn2CC2(O)CCCCC2)c1 | 2.299
61 | CCn1cnnc1CNC(=O)N(C)Cc1ccccc1OC | -13.71
62 | COc1cc(C(=O)N(C)C(C)Cc2cc(C)ccn2)ccn1 (stereo not drawn) | -2.709
63 | Cc1cc2c(=O)n3c(nc2s1)CCN(Cc1cnc(C)n1C)CC3.Cl | 108.4
64 | CNc1nc(C(=O)N2CCCN(c3ccnc(C)c3)CC2)cs1 | 103.6
65 | CCN1CCN(c2ccc(F)cc2C(C)NCc2ccncc2)CC1 (stereo not drawn) | 0.6189
66 | CCOCCOC(C)C(=O)Nc1ccc2ccn(CCN(C)C)c2c1 (stereo not drawn) | 3.941
67 | CNCCNc1ccc(-c2nc(-c3cccc(OC)c3OC)no2)cn1 | -9.505
68 | Cn1cnc2c1CCN(CC(=O)NC1CCCCNC1=O)C2 (stereo not drawn) | 2.624
69 | COC(=O)c1ccc(N2CCN(C(=O)c3cc(C)on3)C(C)C2)cc1 (stereo not drawn) | -4.868

Row | SMILES | Percent Effect [%]
70 | Cc1cc(C)n(CCNCc2cc(-c3ccccc3)c[nH]c2=O)n1 | 81.59
71 | CCC(=O)N1CCN(S(=O)(=O)c2cccc(F)c2)[C@H]2CS(=O)(=O)C[C@H]21 | 7.69
72 | Cc1c(NCc2ccc(C#N)cc2)cccc1S(=O)(=O)NC1CC1 | -7.698
73 | CSC(C)(C)CNC(=O)NC1CCN(C)CC1 | -3.442
74 | CC(C)NC(=O)CCC(=O)N1CCC(c2noc3cc(F)ccc23)CC1 | 90.62
75 | COCC(=O)N1CCN(C(=O)Cc2cccs2)[C@H]2CS(=O)(=O)C[C@H]21 | 102.4
76 | CN(C)c1ncc(I)c(C2CCCN2S(C)(=O)=O)n1 (stereo not drawn) | 113.9
77 | O=C(Nc1cc(C(F)(F)F)ccc1Cl)c1ccc(N2CCCC2)nn1 | 13.93
78 | CC(O)(CN1CCC(O)CC1)c1cccc(C(F)(F)F)c1 (stereo not drawn) | 104.1
79 | Cc1noc2nc(C3CCN(CC4CCCCC4)CC3)cc(C(F)F)c12.Cl | 130.1
80 | CCSc1cc(C(=O)NCCC(=O)Nc2ccccn2)ccn1 | -16.79
81 | O=C1CC[C@@H](C(=O)N2CCC(Cn3cc(C4CCCCC4)nn3)CC2)N1 | -19.31
82 | CN(C)C(=O)N1Cc2ccccc2C2(CCN(C3CCOCC3)CC2)C1 | -2.498
83 | CC(C)[C@@H]1CN(C(=O)c2ccc3c(c2)CCCO3)C[C@H]1NS(C)(=O)=O | 0.04909
84 | COc1c(CNCC(O)c2ccccc2F)c(C(C)C)nn1C (stereo not drawn) | 91.26
85 | COc1c(CNC2CCCN(c3ncccn3)C2)c(C(C)C)nn1C (stereo not drawn) | 105
86 | Cc1cc2[nH]c(=O)c(=O)[nH]c2cc1S(=O)(=O)NC1CCC(C)CC1 (stereo not drawn) | 107.5
87 | O=S1(=O)c2ccccc2C(O)CN1CCO (stereo not drawn) | 120.8
88 | Cc1nc(CN2CCCN(C(=O)COCC3CC3)CC2)cs1 | 18.11
89 | CCc1nc2n(n1)CC(NCC(=O)Nc1nccs1)CC2 (stereo not drawn) | -6.343
90 | O=C(O)C(F)(F)F.O=C1NCC[C@]12CN(CC1CCOCC1)C[C@H]2c1ccccc1 | 108.1
91 | Cc1cc(C)c(S(=O)(=O)Nc2ccccc2CC(F)(F)F)cc1C(=O)O | 3.88
92 | CCCc1cnc(C)nc1NCCc1nc(C)cc(=O)[nH]1 | 11.65

Row | SMILES | Percent Effect [%]
93 | NC(=O)c1nc2c(s1)CCN(C(=O)Nc1cccc(Cl)c1)CC2 | 103.6
94 | CCS(=O)(=O)N1CCc2c(COCc3ccncc3)cncc2C1 | 118.3
95 | COc1cccc(S(=O)(=O)CCN2CCCN(C(C)=O)CC2)c1 | -4.305
96 | Cc1ccc(CC(=O)N2CCCC(c3nc(C)cs3)C2)cn1 (stereo not drawn) | -6.398
97 | COc1ccc(-c2n[nH]c(C)c2CC(=O)NCCN2CCOCC2)cc1 | 95.82
98 | CNS(=O)(=O)c1ccc(C(=O)N2CCCC2c2ccncc2)o1 (stereo not drawn) | 101.5
99 | CC(C)CC(=O)NCCn1nc(C2CCNC2)c2cccnc21.Cl (stereo not drawn) | 97.32
100 | O=C(Nc1cc(Cl)ccc1N1CCCCC1)c1ccccn1 | -5.482
101 | CC/C(C)=C/CCN1CCN(C)C2(CCNC(=O)CC2)C1 (stereo not drawn) | -7.249
102 | CCN(C)S(=O)(=O)NCC1(c2cccc(Br)c2)CC1 | 0.1722
103 | COc1cccc(CN2CCC(O)(c3ccc(C)cn3)CC2)c1OC | -1.243
104 | CC(NC(=O)NCc1ccccn1)c1cccs1 (stereo not drawn) | 95.38
105 | CCOC(=O)N1CCN(c2nc(N3CCCC3)c3ccccc3n2)CC1 | -6.467
106 | CN1CC(C(=O)NC(C)(C)C)CC1=O (stereo not drawn) | 0.8346
107 | Cc1nc(N2CCC(C(O)c3nccn3C)CC2)c2nc(C)oc2n1 (stereo not drawn) | 6.999
108 | O=C(CSc1ncccn1)N1C[C@H]2CC[C@@H]1CN(Cc1ccncc1)C2 | -5.142
109 | O=C(O)C(F)(F)F.O=C1COC2(CCN(c3cccc(F)c3)CC2)CN1Cc1ccccn1 | -8.645
110 | Cc1cc(F)cc(S(=O)(=O)NCCCN2CCC(O)CC2)c1 | 17.75
111 | CN(Cc1cccnc1)c1nc(-c2ccccn2)nc2c1CCNCC2 | -5.428
112 | Cn1ccnc(Nc2ccc3c(c2)CCN3C(=O)c2ccoc2)c1=O | 61.04
113 | O=C(CCc1nccs1)N1CCCC(N2CCNC2=O)C1 (stereo not drawn) | -19.11
